CHX counter = affects cycloheximide protein synthesis inhibition readout, counter-screen. cell reporter, cycloheximide protein synthesis inhibition counterscreen. max response, %. hit rate 12% among 300,000. AID 2314; in the data active = max response mostly above about 13%, no sharp cut-off; inactive = mostly below about 14%; note: read at 38.3 µM for the half of the compounds with a filed dose; 0% is about no effect
Shiga inhibitor = Shiga toxin inhibition. Vero cells, Shiga toxin protein synthesis inhibition reporter. inhibition, % at 38.7 µM. hit rate 9.2% among 290,000. AID 2315; in the data active = inhibition mostly above about 28%, no sharp cut-off; inactive = mostly below about 43%; note: 0% is about no effect
NS1 inh = influenza NS1 inhibition; Potency, µM (top dose mostly 46.1 µM), inactives show top-dose activity, positive = more growth; hit rate 0.4% among 270,000; AID 2326; note: potency is the fitted concentration of half-maximal effect; actives are rising curves; nearly all actives have a fitted effect of over 50% in size
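S. cerevisiae expressing influenza A NS1, grown in glucose, washed, then diluted 1:100 into pH 6.0 -URA galactose medium with 23 nl compound. Growth recovery read as OD600; NS1-free strain serves as control.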
SARS PLP yeast = SARS-CoV PLP inhibition in yeast | Potency, µM (top dose mostly 32.9 µM), without a hit: top-dose activity, positive = growth rescue, hits mostly activators | S. cerevisiae expressing SARS-CoV PLpro, growth rescue | hit rate 0.19% among 330,000; note: potency is the fitted concentration of half-maximal effect; 0% is about no effect; nearly all actives have a fitted effect of over 55% in size
* = called active by the depositor. A selection: hits, their analogues and other compounds. The true share with any hit is near 12%. Unless noted, calls come from the whole dose curve.

Screening Cc1ccc(-c2ccc(=O)n(Cc3c(F)cccc3Cl)n2)cc1 returned CHX counter 20*, Shiga inhibitor 10, NS1 inh -6% and SARS PLP yeast 0%.
For COc1cc(/C=C/c2ccc3cccc(O)c3n2)c(Br)cc1O the results were CHX counter 40*, Shiga inhibitor 93*, NS1 inh -8% and SARS PLP yeast -9%.
`COC(=O)c1ccc(COc2ccc(/C=N/O)cc2OC)o1` gave CHX counter 20*, Shiga inhibitor 71*, NS1 inh -42% and SARS PLP yeast -1%.
`Cc1cc(C(=O)Nc2ccc(Nc3ccccc3)cc2)ccc1[N+](=O)[O-]` gave CHX counter 20*, NS1 inh 13% and SARS PLP yeast 13%.
`CC(=O)Nc1cccc(-c2csc(NCc3ccccc3)n2)c1` gave CHX counter 11*, Shiga inhibitor 3, NS1 inh 2% and SARS PLP yeast -1%.
`CC(C)(C)OC(=O)C(C)(C)O/N=C(\C(=O)O)c1csc(N)n1` gave CHX counter -2, Shiga inhibitor 17, NS1 inh 2% and SARS PLP yeast 1%.
Screening O=C(NCc1ccco1)c1cc2ccccc2c(=O)o1 returned CHX counter 67*, Shiga inhibitor 148*, NS1 inh 3% and SARS PLP yeast -9%.
COc1cc(NC(=O)c2ccc3c(c2)OCCO3)ccc1NC(=O)c1ccccc1Cl was read as CHX counter -7, Shiga inhibitor -19, NS1 inh 17% and SARS PLP yeast -3%.
Screening CC(C)(C)C(=O)OCc1nc(-c2ccc(F)cc2)cs1 returned CHX counter 42*, Shiga inhibitor 92*, NS1 inh -2% and SARS PLP yeast 0%.
Screening Cc1cc(Br)ccc1NC(=O)CN(C)C(=O)c1ccc(-n2cncn2)c([N+](=O)[O-])c1 returned SARS PLP yeast 0%.
Screening N#CCN1CCN(CC(=O)Nc2ccc(OCc3ccccc3)cc2)CC1 returned CHX counter 23*, Shiga inhibitor -22, NS1 inh -16% and SARS PLP yeast 0%.
CCOc1ccc(/C=C/c2nc(C#N)c(NCCCN(C)C)o2)cc1 was read as CHX counter 2, Shiga inhibitor -6, NS1 inh 8% and SARS PLP yeast -4%.
Screening Cc1ccnc(NC(=O)C2CC(=O)N(c3ccc4c(c3)OCCO4)C2)c1 (centres undefined) returned CHX counter 34*, Shiga inhibitor 92*, NS1 inh -4% and SARS PLP yeast -3%.
Screening CCN(CC(=O)NCc1cccs1)C(=O)CCC(=O)c1ccc(C)cc1 returned SARS PLP yeast -3%.
`O=C(O)/C(=C\c1ccccc1)Cc1ccccc1` gave NS1 inh 0%.
`O=C(/C=C/c1ccc2c(c1)OCO2)NCc1ccco1` gave CHX counter 25*, Shiga inhibitor 33, NS1 inh 11% and SARS PLP yeast -1%.
`O=C(CSc1nc2ccccc2n1CCc1ccccc1)c1ccc(O)c(O)c1` gave CHX counter 12*, Shiga inhibitor 16, NS1 inh 9% and SARS PLP yeast 3%.
C=CCn1c(O)c(C=Nc2ccccc2)sc1=S was read as CHX counter 28*, Shiga inhibitor 64*, NS1 inh -2% and SARS PLP yeast -2%.
For NC(=O)CSc1nnc(Cc2ccc3c(c2)OCO3)o1 the results were CHX counter 1, Shiga inhibitor -6, NS1 inh -1% and SARS PLP yeast 0%.
Screening Cc1cccc(NC(=O)N2CCCC(CNC(=O)c3ccccc3Cl)C2)c1C (centres undefined) returned CHX counter 7, Shiga inhibitor 23, NS1 inh 5% and SARS PLP yeast 2%.
`CCN(CC)c1ncnc2c1[nH]c1ccccc12` gave CHX counter -3, Shiga inhibitor -22, NS1 inh 0% and SARS PLP yeast -4%.
Screening CC(C)CNC(=O)CCc1nc(-c2ccccc2)no1 returned CHX counter 27*, Shiga inhibitor 33*, NS1 inh -8% and SARS PLP yeast 0%.
Screening CC(C)OC(=O)c1ccc(Cn2nnc3ccccc3c2=O)cc1 returned CHX counter 27*, Shiga inhibitor 89*, NS1 inh 1% and SARS PLP yeast -1%.
`CNC(=S)NNC(=O)c1cccs1` gave CHX counter -2, Shiga inhibitor 22, NS1 inh 0% and SARS PLP yeast 1%.
Screening Cc1ccc(C(=O)Nc2ccc3ccccc3c2)cc1 returned CHX counter -3, Shiga inhibitor -5, NS1 inh -7% and SARS PLP yeast -8%.
For S=c1[nH]cc(-c2ccccc2)[nH]1 the results were CHX counter 39*, Shiga inhibitor 34*, NS1 inh 13% and SARS PLP yeast -1%.
CCCc1nc2cc(Cl)c([N+](=O)[O-])cc2o1 was read as CHX counter 4, Shiga inhibitor 38, NS1 inh 1% and SARS PLP yeast -1%.
COc1ccc(C(=O)/C=C/c2ccc(O)cc2)cc1 was read as CHX counter 37*, Shiga inhibitor 87*, NS1 inh -34% and SARS PLP yeast -4%.
For Cc1ccc(S(=O)(=O)N2CCCCC2)cc1NC(=S)NC(=O)c1ccco1 the results were CHX counter 8, Shiga inhibitor 16, NS1 inh 15% and SARS PLP yeast -1%.
Screening N#C/C(=C/c1ccncc1)c1nc2ccccc2s1 returned CHX counter 30*, Shiga inhibitor 44*, NS1 inh 2% and SARS PLP yeast -1%.
COc1ccc(C(=O)N/N=C(/C)c2cccc(NC(=O)c3ccccc3F)c2)cc1 was read as CHX counter 20, Shiga inhibitor 25, NS1 inh -6% and SARS PLP yeast 1%.
Screening CCC(=O)N1c2ccccc2NC2=C(C(=O)CC(C)(C)C2)C1c1ccc(O)c(OC)c1 (centres undefined) returned CHX counter -1, Shiga inhibitor 8, NS1 inh 3% and SARS PLP yeast 2%.
COc1ccc(N2CCN(CC(=O)Nc3nc(C)cs3)CC2)cc1 was read as CHX counter -1, Shiga inhibitor -14, NS1 inh -14% and SARS PLP yeast 2%.
Cc1ccc(F)cc1NC(=O)N1CCN(C2c3ccccc3-c3ccccc32)CC1 was read as CHX counter -2, Shiga inhibitor 12, NS1 inh -1% and SARS PLP yeast 0%.
Screening COc1ccc(OCCSc2nc3nc(C)cc(C)n3n2)cc1 returned CHX counter 0, Shiga inhibitor 19, NS1 inh -2% and SARS PLP yeast 0%.
Screening CC(C)S(=O)(=O)C/C(N)=N/OC(=O)c1cc(Cl)cc(Cl)c1 returned CHX counter 10, Shiga inhibitor 20, NS1 inh -2% and SARS PLP yeast 0%.
CCOC(=O)c1cc(C(=O)Nc2ccc(C)c(F)c2)nn1C was read as CHX counter 44*, Shiga inhibitor 62*, NS1 inh -26% and SARS PLP yeast -9%.
`COc1nc(N/N=C/c2ccc(-c3ccccc3[N+](=O)[O-])o2)nc(N2CCOCC2)n1` gave CHX counter 70*, Shiga inhibitor 110*, NS1 inh 9% and SARS PLP yeast 9%.
For COc1ccc(CNC(=O)COc2ccc(F)cc2)cc1 the results were CHX counter -1, Shiga inhibitor -6, NS1 inh -7% and SARS PLP yeast 0%.

From PubChem BioAssay
